# Compound activity: PubChem BioAssay, The Scripps Research Institute Molecular Screening Center
# M4 ag – agonists of human muscarinic M4 receptor (CHRM4); AID 624127; activation, % at 3 µM; CHO-K1 hM4/Gqi5, Fluo-8 calcium fluorescence; vehicle 0%, full acetylcholine response 100%; hit rate 0.14% among 360,000;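 active means activation above the run mean over all test wells plus 3 SD, cut at about 32% in these data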;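 further: peak over basal fluorescence ratio per well then scaled between controls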
# Target sequence (P08173 whole entry, looked up): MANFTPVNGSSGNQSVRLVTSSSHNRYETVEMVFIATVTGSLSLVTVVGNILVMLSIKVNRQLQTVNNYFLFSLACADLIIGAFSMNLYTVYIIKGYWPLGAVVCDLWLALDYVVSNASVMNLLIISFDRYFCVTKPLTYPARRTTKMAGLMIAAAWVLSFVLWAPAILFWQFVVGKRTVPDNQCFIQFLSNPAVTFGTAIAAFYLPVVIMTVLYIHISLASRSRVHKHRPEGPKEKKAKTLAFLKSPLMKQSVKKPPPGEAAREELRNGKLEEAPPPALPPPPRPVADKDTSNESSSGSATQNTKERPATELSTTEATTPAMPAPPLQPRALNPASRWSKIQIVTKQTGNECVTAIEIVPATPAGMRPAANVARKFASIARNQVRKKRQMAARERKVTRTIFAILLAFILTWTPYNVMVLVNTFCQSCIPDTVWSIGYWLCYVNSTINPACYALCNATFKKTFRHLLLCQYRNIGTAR
# CHO-K1 Ca antag – nonselective inhibitor or artifact in parental CHO-K1 cells; hit rate 0.6% among 360,000; inhibition, % at 3 µM; ATP-induced calcium, Fluo-8 fluorescence;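 active means inhibition above a per-plate cutoff, the plate's mean sample inhibition plus 3 SD, cut at about 24% in these data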
# M4 antag – blocks acetylcholine activation of human M4 receptor. CHO-hM4 cells, ACh EC80, Fluo-8 calcium fluorescence. inhibition, % at 3 µM. hit rate 0.73% among 360,000;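 active means inhibition above its plate's cutoff, the mean inhibition of sample wells plus 3 SD, cut at about 27% in these data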
# CHO-K1 Ca PAM – M1 PAM counterscreen hit in parental CHO-K1 cells; ATP EC20, Fluo-8 calcium fluorescence; 0% at ATP EC20, 100% at ATP max; activation, % at 3 µM; hit rate 0.02% among 360,000; AID 602247;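 active means activation above the run cutoff, the mean activation of all test compounds plus 3 SD, cut at about 40% in these data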;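 further: peak over basal fluorescence ratio in a 140 s read after ATP addition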
# M4 PAM – positive allosteric modulators of human muscarinic M4 receptor | CHO-K1 hM4/Gqi5, Fluo-8 calcium fluorescence, ACh EC20; 0% = ACh EC20, 100% = maximal ACh | hit rate 0.4% among 360,000 | activation, % at 3 µM | AID 624126;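 active means activation above its plate's cutoff, the mean activation of sample wells plus 3 SD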
# M1 ag parental – nonselective activator or artifact in parental CHO-K1 cells. Fluo-8 calcium fluorescence; scaled to maximal ATP response, vehicle zero. activation, % at 3 µM. hit rate 0.48% among 360,000. AID 602248; in the data active means activation above about 15%;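 further: untransfected CHO-K1 host cells lacking M1 receptor as counterscreen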
# A number is an active result; i = inactive. Hits are enriched below; roughly 2% of the tested compounds scored in any of these assays.
SMILES,M4 ag,CHO-K1 Ca antag,M4 antag,CHO-K1 Ca PAM,M4 PAM,M1 ag parental
CN(C(=O)CN1C(=O)S/C(=C\c2ccc(Cl)cc2)C1=O)C1CCS(=O)(=O)C1 (stereo not drawn),i,i,i,i,17,i
O=C(NCCN1CCCCC1)c1cccc2c1C(=O)c1ccc(N3CCCC3)cc1S2(=O)=O,i,i,i,i,i,i
CC1=Nc2ccccc2/C1=C/c1nc(-c2ccc(C)s2)oc1O,i,i,i,i,i,i
O=C(CN1CCN(S(=O)(=O)c2ccc3c(c2)OCCO3)CC1)Nc1ccccc1Br,i,i,i,i,i,i
Cc1ccc2cccc(NC(=S)NC(=O)c3ccn(C)n3)c2n1,i,i,i,i,i,i
CCc1cccc(CC)c1N1C(=O)C2=C(SCCCS2)C1=O,33.8,i,i,i,i,26.4
Cc1ccccc1NC(=O)NC(C)(C)CC(C)(C)C,i,i,i,i,i,19.3
O=C(Nc1ccccc1Cl)Nc1ccccc1Cl,i,i,i,i,i,i
CN(CCNC(=O)CCCOc1cc(=O)n(C)c2ccccc12)Cc1ccccc1,i,i,i,i,i,i
COC(=O)CSc1nc(-c2cccs2)ccc1C#N,i,i,74,i,i,i
Cc1cc(C)cc(NC(=O)C2CCN(S(=O)(=O)c3ccc4c(c3)NC(=O)C(C)S4)CC2)c1 (stereo not drawn),i,i,i,i,i,i
C=CCN(C(=O)c1cccc(C(F)(F)F)c1)C1(C(=O)Nc2ccccc2)CCN(C(C)C)CC1,i,i,i,i,i,i
COc1cc(C2Nc3ccccc3C(=O)N2c2ccccc2OC)ccc1O (stereo not drawn),i,i,i,i,i,i
CCOC(=O)N1CCN(C(=O)CCS(=O)(=O)c2ccc(Br)s2)CC1,i,27,i,i,i,i
CN(C)c1ccc(/C=C(\C#N)C(=O)c2ccccc2)cc1,70,38,37,i,i,46
COc1ccc(Cl)cc1NC(=O)c1nnn(CC(=O)Nc2ccc3c(c2)OCO3)c1N,i,i,i,i,20,i
COc1ccccc1C(=O)N1CCN(c2cccc(C(F)(F)F)c2)CC1,i,i,i,i,i,i
Cc1ccn2c(=O)c(C(=O)NCCN3CCOCC3)c(O)nc2c1,i,i,i,i,i,i
CCN(CC)CCN(C(=O)c1ccc2c(c1)OCCO2)c1nc2c(Cl)cccc2s1,i,i,i,i,i,i
CCc1nonc1NC(=O)c1oc2ccccc2c1C,i,i,i,i,i,i
CCn1cc([N+](=O)[O-])c(C(=O)N2CCCc3ccccc32)n1,i,i,i,i,22,i
CC1Sc2ccc(S(=O)(=O)N3CCC(C(=O)NCC(C)c4ccccc4)CC3)cc2NC1=O (stereo not drawn),i,i,i,i,i,15.5
O=C(Nc1ccc(S(=O)(=O)N2CCOCC2)cc1)C1CCCCC1,i,i,i,i,i,i
Cc1ccccc1N1C(=O)Cc2ccccc2C1=O,i,i,i,i,i,i
C[C@H]1CN([C@@H](C)CO)C(=O)CCCn2cc(nn2)CO[C@@H]1CN(C)C(=O)C1CCCCC1,i,i,i,i,i,i
SMILES,M4 ag,CHO-K1 Ca antag,M4 antag,CHO-K1 Ca PAM,M4 PAM,M1 ag parental
CCC(OC(=O)c1ccco1)C(=O)NCc1ccc2c(c1)OCO2 (stereo not drawn),i,i,i,i,19,i
c1ccc(NCn2cncn2)nc1,i,28,i,i,i,i
Cc1cccc(C2N(c3ccc(F)cc3)C(=O)C3CCCN32)c1 (stereo not drawn),i,31,i,i,i,i
COc1ccc(C2(C)NC(=O)N(CC(=O)Nc3cccnc3Cl)C2=O)cc1 (stereo not drawn),i,i,i,i,i,i
O=C(N/N=C/c1cc2ccccc2nc1Cl)/C(=C/c1cccs1)NC(=O)c1ccccc1,i,i,i,i,i,i
CC[N+](C)(CC)CCC/C(=N/O)C(O)(c1ccccc1)c1ccccc1,i,i,33.4,i,i,i
CC1=Nc2ccccc2/C1=C/c1sc(=N)n(-c2nccs2)c1O,i,25,i,i,i,i
COCCNC(=O)/C(C#N)=C/c1c(N2CCCCCC2)nc2ccccn2c1=O,i,i,98.7,i,i,i
Cc1cc(C)c2c(n1)nn1c(N3CCN(c4ccccc4)CC3)cc(C)nc21,i,33.2,i,i,i,i
COc1ccccc1-n1c(O)c(C=NCc2ccccn2)c2ccccc2c1=O,i,i,i,i,i,18
O=[N+]([O-])c1cc2oc3c(c2c(C=NCc2ccccc2)c1O)CCCC3,i,i,35,i,i,i
COC(=O)c1[nH]c2ccc(F)cc2c1NS(=O)(=O)c1ccc(F)c(C)c1,i,i,39.6,i,i,i
Oc1ccccc1-c1n[nH]c(-c2ccccc2O)n1,i,i,i,i,i,17
Cc1ccc(NS(=O)(=O)c2ccc(C(=O)N3CC(C)OC(C)C3)cc2)cc1 (stereo not drawn),i,i,i,i,i,33
Cc1cccc(N(C(=O)Nc2ccc(Cl)cc2)C2=NCC(C)S2)n1 (stereo not drawn),i,i,i,i,i,15
O=C(Nc1nnc(COc2ccccc2)s1)c1ccco1,i,i,i,i,16.2,i
COc1ccc(-c2csc(NC(=O)Cc3cccc4ccccc34)c2C(=O)O)cc1,i,i,i,i,i,i
Cc1nc(SCc2ccc(Cl)cc2)ncc1C(=O)O,i,i,i,i,i,21
CCOc1ccc(NS(=O)(=O)c2ccc(C(=O)N3CCCCCC3)cc2)cc1,i,i,i,i,i,15
CCCOc1cccc(C(=O)N(Cc2ccc(OC)c(OC)c2)C2CCS(=O)(=O)C2)c1 (stereo not drawn),i,i,i,i,i,i
CCOC(=O)N1CCC(NC(=O)c2cc(C(=O)NCc3ccc(F)cc3)ccc2CO)CC1,i,i,i,i,i,i
Cc1ccc(C)c(NC(=O)CC2Sc3ccccc3NC2=O)c1 (stereo not drawn),i,i,i,i,i,i
O=C(COC(=O)c1ccco1)NCCNC(=O)COC(=O)c1ccco1,i,i,i,i,18.9,i
O=S1(=O)CC(N2CC=CC2)CN1Cc1ccc(F)cc1 (stereo not drawn),i,29.2,i,i,i,i
CC(=O)N1CCc2cc(S(=O)(=O)NCCC(=O)NCCc3ccc(Cl)cc3)ccc21,i,i,i,i,i,16
COc1cccc(/C=C2\SC(=S)N(NS(=O)(=O)c3ccc(C)cc3)C2=O)c1OC,i,i,i,i,i,i
COc1cccc(Nc2nc3cc(C)ccc3cc2C)c1,i,26,i,i,i,i
COc1nc(C)ccc1-c1noc(-c2ccccn2)n1,i,i,i,i,i,i
